These results are taken from PubChem BioAssay.

Molecules are shown by their SMILES. The source made the active and inactive calls. Unless noted, the rule behind the calls is not given here.

Experiment [1] has as its system XIP peptide (Xip251-270) binding. As to the kind of experiment: small-molecule binders of XIP peptide, primary screen, biochemical, small-molecule microarray, fluorescence 635/667 nm, 0.1 µg/mL protein (AID 1182). The note with it: fluorescent protein binding, 635 nm, higher = more signal, called active from +8 up or from −8 down.
A further experiment deals with XIP peptide (Xip251-270). As to the kind of experiment: small-molecule binders of XIP peptide, primary screen, biochemical, small-molecule microarray, fluorescence 635/667 nm, 0.5 µg/mL protein (AID 1183). Conditions: small-molecule microarray binding, fluorescence 635 nm; higher = more signal.
A short description of experiment [2]: Plasmodium falciparum growth inhibition, primary screen, strain 3D7, DAPI fluorescence, 100 nL (AID 1184).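 Note: parasites grown inside human red blood cells in medium with human serum.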 Conditions: P. falciparum 3D7 growth, 3 d, higher = more signal.
Experiment [3] concerns the target Homeobox protein Hox-A13 (Mus musculus) (UniProt Q62424). Briefly: inhibitors of HoxA13-DNA binding, primary screen, biochemical, fluorescence polarization, labeled oligonucleotide (AID 1185). The note with it: 15 min, higher = more signal, called active from +8 up or from −8 down.
Experiment [4] is described as follows: inhibitors of hydroxyurea-induced Chk1 phosphorylation, primary screen, imaging, HeLa, phospho-Chk1 antibody, percent positive cells (AID 1186). The note with it: hydroxyurea-induced phospho-Chk1 immunofluorescence imaging, higher = more signal.
Experiment [5] in a line: inhibitors of hydroxyurea-induced Chk1 phosphorylation, primary screen, imaging, HeLa, phospho-Chk1 nuclear intensity (AID 1187). Conditions: hydroxyurea-induced phospho-Chk1 immunofluorescence imaging, higher = more signal.

Homeobox protein Hox-A13 (Mus musculus), sequence (Q62424 whole entry, looked up): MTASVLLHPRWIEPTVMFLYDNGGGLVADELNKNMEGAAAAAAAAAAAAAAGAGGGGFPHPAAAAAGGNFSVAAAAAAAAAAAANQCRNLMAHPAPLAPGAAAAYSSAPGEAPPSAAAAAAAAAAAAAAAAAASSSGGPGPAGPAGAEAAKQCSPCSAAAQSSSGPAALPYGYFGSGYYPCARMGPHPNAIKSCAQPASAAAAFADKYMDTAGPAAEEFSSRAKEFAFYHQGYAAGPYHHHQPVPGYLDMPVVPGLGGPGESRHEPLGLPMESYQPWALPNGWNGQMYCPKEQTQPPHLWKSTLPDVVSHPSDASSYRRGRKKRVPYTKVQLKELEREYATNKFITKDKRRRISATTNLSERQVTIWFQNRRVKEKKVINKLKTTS

For `COc1ccc([C@H]2OC[C@@H]3CCC(=O)N32)cc1`, the figures for the composite z-score (in experiment [1]; in the experiment on XIP peptide (Xip251-270)) were 0.467 (inactive) and 0.394, respectively. For the same compound, the z-score in experiment [2] is 0.401; in experiment [3], 0.119 (inactive); in experiment [4], -0.208 (inactive); in experiment [5] it was -0.183 (inactive).

`CS(=O)(=O)CCOC(=O)C1=CC(CCCO)=CC(C2CC2)N(Cc2cc3c(cc2Br)OCO3)C=C1C(=O)OCCS(C)(=O)=O` (stereo unspecified): the composite z-score in experiment [1] is 0.389 (inactive); in the experiment with XIP peptide (Xip251-270), -0.111. For the same compound, the z-score in experiment [2] is -2.58; in experiment [3] it was -5.51 (inactive); in experiment [4], -1.19 (inactive); in experiment [5], -0.295 (inactive).

With `[N-]=[N+]=Nc1ccccc1[C@H]1OC(c2ccc(OCCCO)cc2)=N[C@@]1(CCS(=O)(=O)c1ccccc1)C(=O)NCc1ccccc1`, the figures for the composite z-score (in experiment [1]; in the experiment with XIP peptide (Xip251-270)) were 0.273 (inactive) and 0.774, respectively. Moreover, the z-score in experiment [2] is -2.48; in experiment [3], -1.99 (inactive); in experiment [4], 0.517 (inactive); in experiment [5] it was 0.227 (inactive).

Turning to `COCCCNC(=O)[C@@]1(Cc2ccccc2)N=C(c2ccc(OCCCO)cc2)O[C@H]1c1ccccc1CN=[N+]=[N-]`, the results for the composite z-score (in experiment [1]; with XIP peptide (Xip251-270)) were 0.596 (inactive) and 0.801, respectively. For the same compound, the z-score in experiment [2] was -2.62; in experiment [3], -3.07 (inactive); in experiment [4] it was 0.0048 (inactive); in experiment [5] it was -0.194 (inactive).

`C=C(C(=O)CC[C@H](OC(C)=O)c1ccccc1OCCO)C(C)C`: the figures for the composite z-score (in experiment [1]; in the experiment with XIP peptide (Xip251-270)) were -0.571 (inactive) and 0.332, respectively. In addition, the z-score in experiment [2] was -2.09; in experiment [3], -0.163 (inactive); in experiment [4], -0.145 (inactive); in experiment [5], -0.0797 (inactive).

As to `COCCOC(=O)N1C(=O)[C@@]2(c3cc(C#CCCO)ccc31)[C@H](c1ccc(OCCO)cc1)N1[C@H](c3ccccc3)[C@H](c3ccccc3)OC(=O)[C@H]1[C@@H]2C(N)=O`, the composite z-score in experiment [1] is 0.464 (inactive); in the experiment with XIP peptide (Xip251-270), 0.779. Moreover, the z-score was -0.222 in experiment [2], -1.33 (inactive) in experiment [3], -0.0438 (inactive) in experiment [4] and 0.51 (inactive) in experiment [5].

On to `COc1cc2c(cc1O)C=[N+](Cc1cc3c(cc1Br)OCO3)CC2`, for which the figures for the composite z-score (in experiment [1]; in the experiment on XIP peptide (Xip251-270)) were -0.105 (inactive) and 1.1, respectively. Moreover, the z-score in experiment [2] was -1.88; in experiment [3] it was -3.19 (inactive); in experiment [4] it was -0.126 (inactive); in experiment [5] it was -0.203 (inactive).

Take `CCOC(=O)C1=CC[C@H]2C(=O)N(c3ccccc3)C(=O)[C@@H]12`: the composite z-score in experiment [1] was 0.571 (inactive); with XIP peptide (Xip251-270), 0.903. Further, the z-score is -0.55 in experiment [2], -3.98 (inactive) in experiment [3], 0.152 (inactive) in experiment [4] and -0.177 (inactive) in experiment [5].

For the compound `C=CCC(OC(C)=O)[C@@H]1[C@@H](N(Cc2ccc(-c3ccccc3)cc2)C(=O)Cc2ccc(F)cc2)c2cc(OCCCO)ccc2N1C(=O)c1ccc2ccccc2c1` (stereo partly specified), the composite z-score is -0.568 (inactive) in experiment [1] and -0.245 in the experiment with XIP peptide (Xip251-270). Also, the z-score is -2.17 in experiment [2], -1.35 (inactive) in experiment [3], 0.295 (inactive) in experiment [4] and -0.009 (inactive) in experiment [5].

`COc1cc2c(cc1OC)CN(C(=O)[C@H]1[C@@H]3C(=O)O[C@@H](c4ccccc4)[C@@H](c4ccccc4)N3[C@@H](c3ccccc3OCCO)[C@]13C(=O)Nc1ccc(C#CCCO)cc13)CC2`: the composite z-score is 0.138 (inactive) in experiment [1] and 0.438 with XIP peptide (Xip251-270). Moreover, the z-score in experiment [2] is -2.16; in experiment [3], 1.23 (inactive); in experiment [4], 0.211 (inactive); in experiment [5] it was 0.0914 (inactive).

For `[N-]=[N+]=Nc1ccccc1C[C@@]1(C(=O)N2CCCCC2)N=C(c2ccc(OCCCO)cc2)O[C@@H]1c1ccccc1`, the composite z-score is -0.0034 (inactive) in experiment [1] and 0.727 in the experiment on XIP peptide (Xip251-270). In addition, the z-score was -2.19 in experiment [2], -5.04 (inactive) in experiment [3], -0.878 (inactive) in experiment [4] and -0.654 (inactive) in experiment [5].

As for `COC(=O)[C@@]1(Cc2ccc(F)cc2)[C@H]2c3cc(C(=O)N(C)C)n(Cc4cc(C)n(C)n4)c3C[C@H]2CN1C(=O)c1ccccc1`, the composite z-score in experiment [1] was 0.537 (inactive); in the experiment with XIP peptide (Xip251-270), 0.801. For the same compound, the z-score is -0.358 in experiment [2], -1.42 (inactive) in experiment [3], 0.669 (inactive) in experiment [4] and 0.333 (inactive) in experiment [5].

`CCN(CC)c1ccc(N2CC=CC34O[C@@H]5/C=C\CCC(C)OC(=O)C5[C@H]3C(=O)N(CCCCCO)[C@@H]4C2=O)cc1` (stereo partly specified): the results for the composite z-score (in experiment [1]; in the experiment on XIP peptide (Xip251-270)) were -0.474 (inactive) and 0.102, respectively. Further, the z-score in experiment [2] is -0.0194; in experiment [3], -5.39 (inactive); in experiment [4], 0.489 (inactive); in experiment [5], 0.673 (inactive).

Turning to `O=C1C2C=CC(C(O)c3c(F)cccc3Cl)N(Nc3ccccc3F)C2C(=O)N1c1ccccc1` (stereo unspecified), the values for the composite z-score (in experiment [1]; with XIP peptide (Xip251-270)) were 0.433 (inactive) and 0.811, respectively. Besides, the z-score in experiment [2] is 0.562; in experiment [3], -0.377 (inactive); in experiment [4], 0.486 (inactive); in experiment [5], 0.435 (inactive).

Regarding `COCCCNC(=O)[C@@]1(CCS(=O)(=O)c2ccccc2)N=C(c2ccc(OCCCO)cc2)O[C@H]1c1ccccc1N=[N+]=[N-]`, the composite z-score is 1.26 (inactive) in experiment [1] and 0.839 in the experiment with XIP peptide (Xip251-270). Moreover, the z-score was -2.72 in experiment [2], -3.94 (inactive) in experiment [3], -0.662 (inactive) in experiment [4] and -0.624 (inactive) in experiment [5].

In the case of `O=C(CS)NCCCCCNC(=O)[C@H]1C[C@H]2C(=O)NCC(=O)N2[C@H]1c1cccc(OCCO)c1`, the figures for the composite z-score (in experiment [1]; in the experiment on XIP peptide (Xip251-270)) were -0.109 (inactive) and 0.388, respectively. Besides, the z-score in experiment [2] is 1.01; in experiment [3] it was -1.67 (inactive); in experiment [4] it was -0.56 (inactive); in experiment [5], -0.321 (inactive).

Regarding `CN(C)C(=O)[C@]1(Cc2ccccc2)N=C(c2ccc(OCCCO)cc2)O[C@@H]1c1ccccc1N=[N+]=[N-]`, the composite z-score in experiment [1] is 0.79 (inactive); in the experiment with XIP peptide (Xip251-270), 0.708. In addition, the z-score was -2.31 in experiment [2], -5.85 (inactive) in experiment [3], -0.366 (inactive) in experiment [4] and -0.903 (inactive) in experiment [5].

Turning to `COCCOC(=O)N1C(=O)[C@@]2(c3cc(C#CC4(O)CCCCCC4)ccc31)[C@H](C(=O)Nc1nc3ccccc3s1)[C@H]1C(=O)O[C@H](c3ccccc3)[C@H](c3ccccc3)N1[C@@H]2c1ccc(OCCO)cc1`, the composite z-score in experiment [1] was -0.148 (inactive); in the experiment with XIP peptide (Xip251-270) it was 0.712. In addition, the z-score in experiment [2] was -1.71; in experiment [3], 0.447 (inactive); in experiment [4] it was -0.086 (inactive); in experiment [5], -0.0454 (inactive).

Consider `CO[C@H]1O[C@H](CO)[C@@H](OC(=O)Nc2ccccc2-c2ccccc2)[C@H](OC(=O)Nc2ccccc2-c2ccccc2)[C@@H]1OC(=O)Nc1ccccc1-c1ccccc1`, for which the composite z-score in experiment [1] is 0.979 (inactive); in the experiment on XIP peptide (Xip251-270), 0.801. For the same compound, the z-score in experiment [2] is -2.51; in experiment [3], -1.13 (inactive); in experiment [4] it was -0.0022 (inactive); in experiment [5], 0.119 (inactive).

For `O=C(O)[C@H]1C[C@H]2C(=O)N3CCC[C@H]3C(=O)N2[C@H]1c1ccc(O)cc1`, the composite z-score is -0.469 (inactive) in experiment [1] and -0.0016 in the experiment with XIP peptide (Xip251-270). Further, the z-score in experiment [2] was 0.351; in experiment [3], -1.01 (inactive); in experiment [4], 0.272 (inactive); in experiment [5] it was 0.267 (inactive).

Regarding `C=CCNC(=O)[C@H]1[C@@H]2C(=O)O[C@@H](c3ccccc3)[C@@H](c3ccccc3)N2[C@@H](c2ccc(O)cc2)[C@]12C(=O)Nc1ccc(C#CCCO)cc12`, the composite z-score in experiment [1] was -0.0879 (inactive); in the experiment with XIP peptide (Xip251-270) it was -0.227. Further, the z-score in experiment [2] was 0.093; in experiment [3], -4.04 (inactive); in experiment [4], -0.266 (inactive); in experiment [5], -0.136 (inactive).
